Measured values reported in PubChem BioAssay (NCI).
About 79,000 compounds went through this panel and 15% of them were active in at least one assay; those are over-represented in the sample as a whole. Calls of active or inactive are those of the source. Cut-off read from the data, not from the text of the source: active = growth inhibition above about 70%; inactive = the rest. Where a SMILES comes first, the peptide text is derived from it. [ ]: non-standard residue; d: D form. The star is where a group is joined. Phe(4-NO2) = N[CH](Cc1ccc([N+](=O)[O-])cc1)C(=O)O; Boc = CC(C)(C)OC(=O)*; OtBu = CC(C)(C)O*

Columns and labels:
[1] = NCI Yeast Anticancer Drug Screen. Data for the rad50 strain (AID 155);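 note: 0% = growth of vehicle-only cultures of the same strain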; settings: S. cerevisiae rad50 strain growth inhibition; at 50.0 µM; stronger effect = higher value
Summary of the method: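 Relative growth inhibition (compound vs vehicle) was measured in yeast with a defined repair-gene alteration.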

[2] = NCI Yeast Anticancer Drug Screen. Data for the mec2-1 strain (AID 157); settings: S. cerevisiae mec2-1 strain, at 50.0 µM, stronger effect = higher value
Summary of the method: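 Mutant yeast (mec2-1) grown with compound; growth inhibition relative to vehicle control reported.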

[3] = NCI Yeast Anticancer Drug Screen. Data for the sgs1 mgt1 strain (AID 161);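 note: 0% = growth of cultures given vehicle only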; settings: S. cerevisiae sgs1 mgt1 strain, at 50.0 µM, stronger effect = higher value
Summary of the method: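 This yeast growth screen uses a strain with defined DNA-repair lesions; compound-treated growth is compared with vehicle-treated growth.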

[4] = NCI Yeast Anticancer Drug Screen. Data for the cln2 rad14 strain (AID 165);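 note: 0% = growth equal to vehicle treated cultures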; settings: S. cerevisiae cln2 rad14 strain, at 50.0 µM, stronger effect = higher value
Summary of the method: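 Readout is yeast growth inhibition versus vehicle-treated controls, using a strain with cln2 and rad14 alterations exposed to compound.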

[5] = NCI Yeast Anticancer Drug Screen. Data for the bub3 strain (AID 167); settings: S. cerevisiae bub3 mutant strain, at 50.0 µM, stronger effect = higher value
Summary of the method: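 Screening used yeast with an engineered genetic alteration affecting cell cycle control. Compound-exposed cultures were compared with vehicle cultures, and reduced growth was taken as inhibition.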

[6] = NCI Yeast Anticancer Drug Screen. Data for the mlh1 rad18 strain (AID 175); settings: S. cerevisiae mlh1 rad18 strain growth inhibition; at 50.0 µM; stronger effect = higher value
Summary of the method: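 Genetically defined yeast (DNA repair-deficient) exposed to compounds; growth inhibition determined relative to vehicle.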

Measured: growth inhibition

CCOC(=O)/C(=C\c1ccccc1Cl)C(C)=O
active: [1] 99.3% | [2] 98.8% | [3] 99.5% | [4] 98.5% | [5] 98.8% | [6] 99.5%

CC1c2c(cc(=O)n(Cc3ccccc3)c2O)C(=O)N1Cc1ccccc1 (stereo not drawn)
inactive: [1] -12.6% | [2] 16.9% | [3] 3.85% | [4] 4.75% | [5] -23.6% | [6] 8.85%

CS/C(=C\c1ccc(C(=O)c2ccc(C)cc2)n1C)S(C)=O (stereo not drawn)
inactive: [1] 16.6% | [2] 15.2% | [3] 42.4% | [4] 11.1% | [5] -0.7% | [6] 35.5%

C/C(CC(=O)Nc1ccc(NC(=O)C/C(C)=N\NC(N)=O)cc1)=N/NC(N)=O
inactive: [1] 3.5% | [2] -23.9% | [3] -4.65% | [4] 11.1% | [5] -14.1% | [6] 6.75%

O=C(O)CC(NC(=O)c1cnc2ccccc2n1)C(=O)O (stereo not drawn)
inactive: [1] -3.65% | [2] -9.85% | [3] 4.3% | [4] -17.1% | [5] 12.7% | [6] -1%

CCCCOCCOCCOC(=O)C(C)O (stereo not drawn)
inactive: [1] -5.6% | [2] -4.7% | [3] -3.95% | [4] 5.1% | [5] -7.25% | [6] -14%

CC1=CC(NCCC(=O)O)NC(=O)N1 (stereo not drawn)
inactive: [1] 4.25% | [2] -6.2% | [3] -18.1% | [4] -62.6% | [5] -1.75% | [6] -1.85%

O=C(Nc1ccc(CSc2ccc(Cl)cc2)o1)N1CCOCC1
inactive: [1] 15.7% | [2] 8% | [3] 40.8% | [4] 20.9% | [5] 38.4% | [6] 25.4%

O=[N+]([O-])c1ccc(N/N=C/C2CCCCCC2)c([N+](=O)[O-])c1
inactive: [1] 11.4% | [2] 13.6% | [3] -0.75% | [4] -147% | [5] -14.7% | [6] 4%

COC(=O)c1nc(NN)[nH]c(=O)c1CCCCCc1c(C(=O)OC)[nH]c(NN)cc1=O
inactive: [1] -35.4% | [2] -6.65% | [3] -14.1% | [4] 14.9% | [5] -18.1% | [6] -8.85%

O=C(O)/C=C/S(=O)(=O)Cc1ccccc1
inactive: [1] 8.7% | [2] -6.4% | [3] 2.7% | [4] -27.3% | [5] 7.5% | [6] 6.75%

O=C(NCCCl)c1ccc(F)cc1
inactive: [1] -21.2% | [2] -4.65% | [3] -12.4% | [4] 0.35% | [5] -6.95% | [6] -44.7%

O=C(O)c1cc(C2CCCC2)nc2ccccc12
inactive: [1] 4.6% | [2] 17% | [3] -5.25% | [4] -6% | [5] -13.2% | [6] 6.85%

CCCCCCCCCCCCCCCCC[CH2][Sn]([Cl])([CH2]CCCCCCCCCCCCCCCCC)[CH2]CCCCCCCCCCCCCCCCC
inactive: [1] 9.15% | [2] -1.2% | [3] -16.7% | [4] -2.55% | [5] -2.1% | [6] -13.7%

CCCC(C)C(=O)OC1CCCCC1 (stereo not drawn)
inactive: [1] 9.35% | [2] 1.3% | [3] -0.85% | [4] -21.4% | [5] 7.6% | [6] 3%

Cc1c(C(=O)CSc2nc3ccccc3c(=O)n2-c2ccccc2)c(=O)n(-c2ccccc2)n1C
inactive: [1] -9.1% | [2] 0.45% | [3] -18.1% | [4] 37.7% | [5] -11.3% | [6] -12.9%

Clc1cc(OC2C3CC4CC(C3)CC2C4)nc(Cl)n1 (stereo not drawn)
inactive: [1] 8.45% | [2] 1.45% | [3] 27.7% | [4] -1.1% | [5] 16.3% | [6] 65.8%

COc1ccc(Cc2c[nH]c3cc(OC)c(OC)cc23)cc1OC
inactive: [1] -22.8% | [2] -9% | [3] 18.9% | [4] -57.8% | [5] 10.1% | [6] -1.4%

Cc1ccc(NC(=S)NCCc2ccccn2)cc1C
inactive: [1] 29.2% | [2] 13.8% | [3] 28.9% | [4] 1.45% | [5] 21.3% | [6] 21.6%

N/C([S-])=N/N=c1\c(O)c(O)\c1=N/N=C(/N)[S-].[Cu+2]
inactive: [1] -8.6% | [2] -6.6% | [3] -7% | [4] -2.7% | [5] -10.3% | [6] -12.7%

NC(=O)C(Cc1ccccc1)NC(=O)C1CCCN1 (stereo not drawn)
inactive: [1] 4.2% | [2] 1.35% | [3] 2.5% | [4] -33.9% | [5] -6.1% | [6] 24.6%

CSC1(SC)CCCCCCCCCCC1
inactive: [1] -19.8% | [2] -17.2% | [3] -17.9% | [4] -15.9% | [5] -34.9% | [6] -29.4%

CC1(C)OC2C(CO)OC(n3cnc4c(=S)nc(N)[nH]c43)C2O1 (stereo not drawn)
inactive: [1] 18.6% | [2] 12.8% | [3] 2.5% | [4] -24.1% | [5] 12.5% | [6] 21.7%

Cc1cc2c(c(=O)o1)C(C)CC(c1c(O)cc(C)oc1=O)O2 (stereo not drawn)
inactive: [1] 15.3% | [2] 5.35% | [3] 16.8% | [4] 5.85% | [5] 14.1% | [6] 20.6%

CCCCCCCCN1COC2CCc3ccccc3C21 (stereo not drawn)
active: [1] 93.5% | [2] 93.8% | [3] 93.8% | [4] 87.6% | [5] 94% | [6] 92.3%

COC1=c2\cccc\c2=c2/cccc/c2=c2\cccc\c2=N\1
inactive: [1] 17.4% | [2] 13.1% | [3] 11.4% | [4] 12.2% | [5] 13.4% | [6] 17.5%

CCOP(C)(=O)/C(Cc1ccc(OC)c(OC)c1)=N\O (stereo not drawn)
inactive: [1] -21.4% | [2] -22.8% | [3] -14.8% | [4] 10.4% | [5] 23% | [6] -17.2%

COc1cc(C(O)C2(c3ccc(O)c(OC)c3)NC(=O)NC2=O)ccc1O (stereo not drawn)
inactive: [1] -22.2% | [2] 16.3% | [3] -9.35% | [4] -16.9% | [5] 35.2% | [6] -14.3%

CCN(CC)C(=S)SCCO
inactive: [1] -4.3% | [2] -11.2% | [3] 6.15% | [4] -9.7% | [5] -3.5% | [6] -1.65%

C=CCC(O)CC=C
inactive: [1] -8% | [2] -47.5% | [3] 7.15% | [4] -6.5% | [5] 5.2% | [6] -1.7%

CC(=O)N[N+](C)(C)C
inactive: [1] -20% | [2] -39.2% | [3] 11.5% | [4] 4.05% | [5] 1.2% | [6] 7.9%

NOCc1ccc(OCc2ccccc2)cc1
inactive: [1] 5.75% | [2] 7.3% | [3] -6.7% | [4] -18.8% | [5] -2.4% | [6] -11.5%

CC(=O)NC(CCC(=O)OC(C)(C)C)C(=O)NC(CCC(=O)OC(C)(C)C)C(=O)NC(Cc1ccc([N+](=O)[O-])cc1)C(=O)NC(CCCCNC(=O)OC(C)(C)C)C(=O)NC(CCCCNC(=O)OC(C)(C)C)C(=O)NCC(=O)O (stereo not drawn) (Ac-E(OtBu)E(OtBu)[Phe(4-NO2)]K(Boc)K(Boc)G-OH; configuration not given here)
inactive: [1] -31.4% | [2] -19.4% | [3] -22.6% | [4] 13.4% | [5] -8.2% | [6] -27.3%

Nc1ccccc1N/N=C/c1ccccc1
inactive: [1] -4.3% | [2] 15.3% | [3] -15.4% | [4] -37.5% | [5] -15.3% | [6] 5.25%

CSc1nc(N)c(N)c(N)n1
inactive: [1] 0.1% | [2] 2.9% | [3] -2.75% | [4] -21.8% | [5] 11.8% | [6] 14.4%

COc1cc2cnc3c4ccccc4ccc3c2cc1OC
inactive: [1] -48.5% | [2] -18.1% | [3] -1.7% | [4] 4.2% | [5] -2.85% | [6] -9.3%

CSC(=NCc1ccccc1)Nc1c(C)cccc1C
inactive: [1] 13.4% | [2] 4.45% | [3] 6.75% | [4] 8.1% | [5] 28.1% | [6] 17.1%

Nc1nc(N)nc(SCC(=O)O)n1
inactive: [1] 8.55% | [2] -23.2% | [3] 2% | [4] 3.15% | [5] -2.05% | [6] 14.9%
